PubChem BioAssay (Tox21)
Records with an inconclusive call do not appear. Activity calls are given as the source filed them. Unless noted, calls come from the whole dose curve.

Columns and labels:
[1] = biological target: Peroxisome proliferator-activated receptor delta (Homo sapiens) (UniProt Q03181); test: qHTS assay to identify small molecule agonists of the peroxisome proliferator-activated receptor delta (PPARd) signaling pathway (AID 743212)
In short: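 HEK293H PPARd-bla cells; 5 h preincubation 37 C/5% CO2; compound (DMSO) 37 C; LiveBLAzer B/G FRET substrate 2 h RT; fluorescence intensity.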

[2] = qHTS assay to identify small molecule antagonists of the peroxisome proliferator-activated receptor delta (PPARd) signaling pathway - cell viability counter screen (AID 743213; active = well fitted curve in the direction sought with a large enough effect in the repeat runs; an effect the other way counts as inactive or inconclusive; note: nearly all actives have a fitted effect of over 50% in size)
In short: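 CellTiter-Glo was added to PPARd-bla HEK293H wells following 17 h compound treatment in the presence of 300 nM L165041. Luminescence was recorded after 30 min at room temperature.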

[3] = biological target: Peroxisome proliferator-activated receptor delta (Homo sapiens) (UniProt Q03181); test: qHTS assay to identify small molecule antagonists of the peroxisome proliferator-activated receptor delta (PPARd) signaling pathway (AID 743215; active = well fitted inhibition curve with a large enough effect in the signal ratio in the repeat runs, not every such curve was filed as active; the % refers to the signal ratio;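 note: cells stimulated with agonist L165041 at 300 nM final during compound exposure; series mostly up to about 62 µM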)
In short: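 PPARd UAS-bla HEK293H cells were pre-incubated 5 h at 37 C, then given test compounds in DMSO plus agonist L165041 (300 nM final). After 17 h at 37 C, beta-lactamase FRET substrate was added; fluorescence read after 2 h at room temperature.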

[4] = qHTS assay to identify small molecule agonists of the farnesoid-X-receptor (FXR) signaling pathway - cell viability counter screen (AID 743218; active = well fitted curve in the direction sought with a large enough effect in the repeat runs; an effect the other way counts as inactive or inconclusive; note: nearly all actives have a fitted effect of over 45% in size)
In short: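 FXR-UAS-bla HEK 293T cells, plated 5 h at 37 C, were exposed to compounds for 16 h at 37 C. CellTiter-Glo was then added to the same wells as the bla readout; luminescence read after 30 min at room temperature.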

[5] = qHTS assay to identify small molecule antagonists of the farnesoid-X-receptor (FXR) signaling pathway - cell viability counter screen (AID 743221; active = well fitted cell-killing curve with a large enough effect in the repeat runs, not every such curve was filed as active; note: nearly all actives have a fitted effect of over 50% in size)
In short: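 GeneBLAzer FXR-UAS-bla HEK 293T cells, compound plus chenodeoxycholic acid (50 uM final), 16 h at 37 C. CellTiter-Glo added to the same wells after the beta-lactamase read; luminescence read after 30 min at room temperature as viability.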

[6] = biological target: Vitamin D3 receptor (Homo sapiens) (UniProt P11473); test: qHTS assay to identify small molecule agonists of the vitamin D receptor (VDR) signaling pathway (AID 743222)
Sequence of Vitamin D3 receptor (Homo sapiens) (P11473 whole entry, looked up): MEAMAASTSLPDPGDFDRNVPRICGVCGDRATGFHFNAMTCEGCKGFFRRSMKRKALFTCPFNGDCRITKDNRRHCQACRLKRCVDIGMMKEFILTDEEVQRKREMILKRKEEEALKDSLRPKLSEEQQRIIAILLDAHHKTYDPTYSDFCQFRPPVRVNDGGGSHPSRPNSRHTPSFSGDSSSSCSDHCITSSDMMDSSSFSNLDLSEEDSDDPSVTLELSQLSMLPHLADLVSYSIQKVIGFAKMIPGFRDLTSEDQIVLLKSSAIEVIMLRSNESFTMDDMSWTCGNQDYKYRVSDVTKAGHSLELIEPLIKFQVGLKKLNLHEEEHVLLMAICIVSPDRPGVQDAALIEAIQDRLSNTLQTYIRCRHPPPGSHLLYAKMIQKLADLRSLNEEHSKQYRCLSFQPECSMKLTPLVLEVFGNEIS
In short: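 VDR-bla cells were plated 4 h at 37C/5% CO2, then exposed to compounds in DMSO for 16 h. After LiveBLAzer B/G FRET substrate addition and 2 h at room temperature, beta-lactamase reporter fluorescence was read.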

[7] = qHTS assay to identify small molecule agonists of the vitamin D receptor (VDR) signaling pathway - cell viability counter screen (AID 743224; active = well fitted curve in the direction sought with a large enough effect in the repeat runs; an effect the other way counts as inactive or inconclusive; note: series mostly up to about 63 µM; nearly all actives have a fitted effect of over 50% in size)
In short: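 VDR-bla cells were preincubated 4 h at 37C/5% CO2, then exposed to compounds for 16 h. After the 2 h room-temperature bla FRET read, CellTiter-Glo was added to the same wells and luminescence read after 30 min.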

[8] = qHTS assay to identify small molecule antagonists of the vitamin D receptor (VDR) signaling pathway - cell viability counter screen (AID 743225; active = well fitted curve in the direction sought with a large enough effect in the repeat runs; an effect the other way counts as inactive or inconclusive; note: nearly all actives have a fitted effect of over 50% in size)
In short: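 VDR-UAS-bla HEK 293T cells were plated and incubated 4 h at 37C, then dosed with compound plus 3 nM (final) 1-alpha,25-dihydroxyvitamin D3 for 16 h. After the 2 h beta-lactamase read, viability in the same wells was read as CellTiter-Glo luminescence after 30 min at room temperature.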

[9] = qHTS assay to identify small molecule agonists of the NFkB signaling pathway - cell viability counter screen (AID 1159515); note: series mostly up to about 61 µM; nearly all actives have a fitted effect of over 55% in size
In short: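 NFkB-bla ME-180 cells, 2,000/well, were plated overnight at 37 C, 5% CO2, then exposed to compounds in DMSO for 5 hr. After the bla FRET read, CellTiter-Glo was added to the same wells; luminescence was read after 30 min at room temperature.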

[10] = qHTS assay to identify small molecule agonists of the endoplasmic reticulum stress response signaling pathway (AID 1159516; active = well fitted activation curve with a large enough effect in the signal ratio in the repeat runs, not every such curve was filed as active; the % refers to the signal ratio)
In short: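 CellSensor ESRE-bla HeLa cells, carrying a beta-lactamase reporter driven by the ER stress response element, were plated overnight and exposed to compounds for 5 hr at 37 C. Reporter activity was read as FRET substrate fluorescence after 2 hr at room temperature.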

[11] = qHTS assay to identify small molecule agonists of the endoplasmic reticulum stress response signaling pathway - cell viability counter screen (AID 1159517)
In short: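 HeLa cells carrying an ESRE-driven beta-lactamase reporter receive compound for 5 hr at 37 C. Cell viability is then gauged with CellTiter-Glo by luminescence, 30 min at room temperature.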

[12] = qHTS assay to identify small molecule antagonists of the retinoid-related orphan receptor gamma (ROR-gamma) signaling pathway - cell viability counter screen (AID 1159520; active = well fitted curve in the direction sought with a large enough effect in the repeat runs; an effect the other way counts as inactive or inconclusive; note: nearly all actives have a fitted effect of over 50% in size)
In short: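 Cytotoxicity was read from cellular ATP (CellTiter-Glo luminescence) after 16 hr at 37 C with 1 uM doxycycline induction. The inducer was added 2 hr after compound transfer to Tet-on ROR gamma CHO cells.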

[13] = qHTS assay to identify small molecule agonists of the AP-1 signaling pathway - cell viability counter screen (AID 1159525); note: nearly all actives have a fitted effect of over 55% in size
In short: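 Luminescent ATP readout (Cell Titer Glo, 30 min RT), normalised to DMSO and tetra n-octyl ammonium bromide controls. Cells were ME-180 AP-1-bla in 0.5% dialyzed FBS Opti-MEM, with a 5 h, 37 °C compound exposure.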

[14] = qHTS assay to identify small molecule agonists of the AP-1 signaling pathway (AID 1159526)
[15] = biological target: Retinoic acid receptor RXR-alpha (Homo sapiens) (UniProt P19793); test: qHTS assay to identify small molecule agonists of the RXR signaling pathway (AID 1159527); note: nearly all actives have a fitted effect of over 35% in size
Sequence of Retinoic acid receptor RXR-alpha (Homo sapiens) (P19793 whole entry, looked up): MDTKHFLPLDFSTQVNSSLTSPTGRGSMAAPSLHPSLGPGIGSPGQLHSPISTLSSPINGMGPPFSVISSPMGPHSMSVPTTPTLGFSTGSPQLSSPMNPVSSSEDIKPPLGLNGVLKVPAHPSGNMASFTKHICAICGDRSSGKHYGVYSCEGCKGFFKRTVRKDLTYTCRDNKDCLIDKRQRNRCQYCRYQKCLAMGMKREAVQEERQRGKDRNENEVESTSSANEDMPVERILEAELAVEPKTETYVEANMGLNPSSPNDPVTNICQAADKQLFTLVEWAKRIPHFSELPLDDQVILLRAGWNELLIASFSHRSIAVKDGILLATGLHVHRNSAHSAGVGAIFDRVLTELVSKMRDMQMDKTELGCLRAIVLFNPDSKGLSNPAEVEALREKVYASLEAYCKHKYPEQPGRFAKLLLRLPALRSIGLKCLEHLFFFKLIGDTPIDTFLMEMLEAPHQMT
In short: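 GeneBLAzer RXR-alpha-UAS-bla HEK 293T cells in 2% charcoal-stripped FBS medium were exposed to compounds for 16 hr at 37 C in agonist mode. Beta-lactamase reporter read as 460/530 nm FRET ratio after 2 hr substrate loading.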

[16] = qHTS assay to identify small molecule agonists of the peroxisome proliferator-activated receptor delta (PPARd) signaling pathway - cell viability counter screen (AID 743211; active = well fitted curve in the direction sought with a large enough effect in the repeat runs; an effect the other way counts as inactive or inconclusive; note: nearly all actives have a fitted effect of over 55% in size)
In short: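 PPARd-bla HEK293H cells (3000/well) were pre-incubated 5 h at 37 C, then exposed to compound for 17 h at 37 C. After 2 h with LiveBLAzer substrate, CellTiter-Glo was added to the same wells; luminescence read after 30 min at room temperature.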

[17] = biological target: Bile acid receptor (Homo sapiens) (UniProt Q96RI1); test: qHTS assay to identify small molecule antagonists of the farnesoid-X-receptor (FXR) signaling pathway (AID 743217; active = well fitted inhibition curve with a large enough effect in the signal ratio in the repeat runs, not every such curve was filed as active; the % refers to the signal ratio)
Sequence of Bile acid receptor (Homo sapiens) (Q96RI1 whole entry, looked up): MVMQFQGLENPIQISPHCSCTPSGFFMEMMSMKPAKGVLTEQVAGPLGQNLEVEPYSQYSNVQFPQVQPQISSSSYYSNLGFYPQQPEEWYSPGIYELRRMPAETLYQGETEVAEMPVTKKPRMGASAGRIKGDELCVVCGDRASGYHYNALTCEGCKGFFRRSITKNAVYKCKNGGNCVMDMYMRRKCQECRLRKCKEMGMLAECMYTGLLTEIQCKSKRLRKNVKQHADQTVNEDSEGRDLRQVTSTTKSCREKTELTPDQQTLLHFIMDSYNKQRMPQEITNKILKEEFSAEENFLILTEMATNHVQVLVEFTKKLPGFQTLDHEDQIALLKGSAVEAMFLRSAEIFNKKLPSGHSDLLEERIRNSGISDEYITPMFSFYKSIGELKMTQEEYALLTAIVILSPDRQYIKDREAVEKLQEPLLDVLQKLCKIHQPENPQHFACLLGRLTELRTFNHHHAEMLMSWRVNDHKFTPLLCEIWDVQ
In short: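 FXR-UAS-bla HEK 293T cells pre-incubated 5 h at 37 °C, then exposed to compounds with chenodeoxycholic acid (50 uM final) for 16 h at 37 °C. Beta-lactamase reporter read by LiveBLAzer B/G FRET substrate fluorescence after 2 h at room temperature.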

[18] = biological target: Bile acid receptor (Homo sapiens) (UniProt Q96RI1); test: qHTS assay to identify small molecule agonists of the farnesoid-X-receptor (FXR) signaling pathway (AID 743220; active = well fitted activation curve with a large enough effect in the signal ratio in the repeat runs, not every such curve was filed as active; the % refers to the signal ratio)
In short: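 Beta-lactamase reporter under UAS control in GeneBLAzer FXR HEK 293T cells (5000/well) measured with LiveBLAzer FRET substrate after 2 h at room temperature. Compound exposure lasted 16 h at 37C.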

[19] = biological target: Vitamin D3 receptor (Homo sapiens) (UniProt P11473); test: qHTS assay to identify small molecule antagonists of the vitamin D receptor (VDR) signaling pathway (AID 743223; active = well fitted inhibition curve with a large enough effect in the signal ratio in the repeat runs, not every such curve was filed as active; the % refers to the signal ratio)
In short: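 VDR-bla cells were treated with compound plus 3 nM final 1alpha,25-dihydroxyvitamin D3 for 16 h at 37C. Beta-lactamase reporter read by B/G FRET substrate fluorescence after 2 h at room temperature. qHTS format.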

[20] = biological target: Nuclear receptor ROR-gamma (Homo sapiens) (UniProt P51449); test: qHTS assay to identify small molecule antagonists of the retinoid-related orphan receptor gamma (ROR-gamma) signaling pathway (AID 1159521; active = well fitted curve in the direction sought with a large enough effect in the repeat runs; an effect the other way counts as inactive or inconclusive)
In short: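 Tet-on ROR-gamma CHO cells with ROR response element-luciferase reporter; compounds added 2 hr before 1 uM doxycycline induction, then 16 hr at 37 C. Antagonism scored as decreased ONE-Glo luminescence.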

Measured: Potency

Sequence of Peroxisome proliferator-activated receptor delta (Homo sapiens) (Q03181 whole entry, looked up): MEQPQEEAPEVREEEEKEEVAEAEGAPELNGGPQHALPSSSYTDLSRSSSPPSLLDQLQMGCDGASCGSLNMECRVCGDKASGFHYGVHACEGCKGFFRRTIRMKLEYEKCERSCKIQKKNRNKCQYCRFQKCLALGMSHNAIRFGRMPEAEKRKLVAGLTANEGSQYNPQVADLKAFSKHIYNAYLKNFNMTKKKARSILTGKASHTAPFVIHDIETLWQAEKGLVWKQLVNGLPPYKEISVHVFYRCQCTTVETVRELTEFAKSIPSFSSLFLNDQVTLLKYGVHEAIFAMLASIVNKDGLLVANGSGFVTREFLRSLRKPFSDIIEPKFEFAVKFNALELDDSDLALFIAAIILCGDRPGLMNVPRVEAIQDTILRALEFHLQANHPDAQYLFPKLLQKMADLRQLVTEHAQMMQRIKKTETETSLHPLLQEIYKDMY

NC(CCC(=O)O)C(=O)O (centres undefined)
not listed: [16] | [17] | [18] | [19] | [20]
inactive: all other assays above

CCCCN(CCC(=O)OCC)C(C)=O
not listed: [3] | [17] | [18] | [19] | [20]
inactive: all other assays above

CC1=NN(c2cc(S(=O)(=O)O)ccc2Cl)C(=O)C1N=Nc1ccccc1 (centres undefined)
not listed: [10]
inactive: all other assays above

Clc1cc(Cl)c(Cl)nc1Cl
not listed: [1] | [4] | [7] | [20]
inactive: all other assays above

CCOC(=O)CCC(=O)OCC
not listed: [4] | [6] | [17] | [18] | [20]
inactive: all other assays above

CN1CCC(=C2c3ccccc3CCc3cccnc32)CC1
not listed: [16] | [17] | [18] | [20]
inactive: all other assays above

O=Cc1cccc(Br)c1
not listed: [20]
inactive: all other assays above

O=C(O)CNC(=O)c1ccccc1
not listed: [3] | [6] | [16] | [17] | [18] | [19] | [20]
inactive: all other assays above

CCN(C=O)CC
not listed: [1] | [3] | [6] | [20]
inactive: all other assays above

Cc1ncc([C@@H](CCCCCCc2ccc3c(n2)NCCC3)CC(=O)O)cn1
not listed: [3] | [4] | [17] | [19] | [20]
inactive: all other assays above

Cc1ccc(-c2ncc(Cl)cc2-c2ccc(S(C)(=O)=O)cc2)cn1
not listed: [1] | [3] | [20]
inactive: all other assays above

[Ca+2]
not listed: [4] | [8] | [17] | [18] | [20]
inactive: all other assays above

CCC(C)(CN(C)C)OC(=O)c1ccccc1 (centres undefined)
not listed: [1] | [3] | [4] | [16] | [17] | [18] | [19]
inactive: all other assays above

FB(F)F
not listed: [3] | [5] | [20]
inactive: all other assays above

CCN(Cc1ccccc1)c1ccccc1
not listed: [6] | [17] | [18] | [19] | [20]
inactive: all other assays above

CC1=C(C/C=C(\C)CCC[C@H](C)CCC[C@H](C)CCCC(C)C)C(=O)c2ccccc2C1=O
not listed: [17] | [18] | [20]
inactive: all other assays above

CCC1C(=O)OCC1Cc1cncn1C (centres undefined)
not listed: [1] | [17] | [18] | [20]
inactive: all other assays above
